Measured values reported in PubChem BioAssay.
Calls of active or inactive are those of the source.

Legend:
[1] = test system: PRMT1 (protein arginine N-methyltransferase 1); assay: PRMT1 binders on small-molecule microarrays, primary screen, biochemical, small-molecule microarray, 635 nm fluorescence (AID 1088); conditions: small-molecule microarray binding, higher = more signal;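 further: binding of Prmt1 protein to compounds spotted on small-molecule microarray slides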
[2] = yeast growth modulation, basal conditions, primary screen, YJM789 clinical isolate, OD600, 24 h (AID 1089);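 further: growth of clinical yeast isolate S. cerevisiae YJM 789 seeded 1000 cells per well; test concentration not given here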; conditions: S. cerevisiae YJM789 growth, higher = more signal, called active from +8 up or from −8 down
[3] = fission yeast growth modulation, primary screen, strain 972, OD600, 24 h, no modulator (AID 1090);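 further: basal condition with compound alone and no growth modifier present; test concentration not given here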; conditions: S. pombe 972 growth, higher = more signal, called active from +8 up or from −8 down
[4] = S. cerevisiae growth modulation with rapamycin, primary screen, strain BY4716, OD600, 96 h (AID 1091); conditions: higher = more signal, called active from +8 up or from −8 down; further: test concentration not given here
[5] = target: Torsin-1A-interacting protein 2 (Homo sapiens) (UniProt Q8NFQ8); assay: LULL1 binders on small-molecule microarray, primary screen, cell lysate, human LULL1 lysate, 635/667 nm fluorescence (AID 1092); conditions: hLULL1 lysate binding, 635 nm fluorescence, higher = more signal;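 further: probe is lysate of COS7 cells overexpressing human LULL1; score merges per-feature 667 nm fluorescence with signal-to-noise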
Chain of Torsin-1A-interacting protein 2 (Homo sapiens) (Q8NFQ8 whole entry, looked up): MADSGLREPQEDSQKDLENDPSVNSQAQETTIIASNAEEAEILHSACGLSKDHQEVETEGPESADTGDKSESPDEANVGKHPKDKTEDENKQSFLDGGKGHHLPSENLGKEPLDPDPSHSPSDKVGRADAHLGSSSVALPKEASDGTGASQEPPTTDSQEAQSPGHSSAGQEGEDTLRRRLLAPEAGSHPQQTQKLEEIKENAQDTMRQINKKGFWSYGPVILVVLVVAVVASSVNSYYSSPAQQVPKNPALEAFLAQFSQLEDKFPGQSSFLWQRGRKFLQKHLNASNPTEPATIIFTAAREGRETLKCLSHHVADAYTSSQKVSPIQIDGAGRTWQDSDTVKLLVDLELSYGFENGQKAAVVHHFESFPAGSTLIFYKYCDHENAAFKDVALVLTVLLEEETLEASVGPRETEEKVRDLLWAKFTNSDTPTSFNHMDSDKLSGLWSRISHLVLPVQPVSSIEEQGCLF

[6] = E. coli growth modulation, two-sided OD650, primary screen, E. coli filamentation project, strain DRC41, 24 h (AID 1093); conditions: OD650, 24 h, higher = more signal, called active from +8 up or from −8 down;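 further: MC1000 strain lacking acrAB efflux and sulA so SOS filamentation is blocked; test concentration not given here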
[7] = small-molecule microarray binders of probe aLefty2, primary screen, biochemical, biotinylated probe, 635/667 nm fluorescence (AID 1094); conditions: higher = more signal;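 further: score merges spot fluorescence near 667 nm with spot signal-to-noise ratio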
[8] = test system: Noggin (protein binding on small-molecule microarray); assay: Noggin binders on small-molecule microarray, primary screen, biochemical, 635/667 nm fluorescence (AID 1095); conditions: 635 nm fluorescence, higher = more signal;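 further: score merges 667 nm feature fluorescence with signal to noise over triplicate slides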
[9] = target: Neurogenic locus notch homolog protein 3 (Homo sapiens) (UniProt Q9UM47); assay: NOTCH3 binders on small-molecule microarray, primary screen, biochemical, 635/667 nm fluorescence (AID 1096); conditions: NOTCH3 binding, 635 nm fluorescence, higher = more signal
Chain of Neurogenic locus notch homolog protein 3 (Homo sapiens) (Q9UM47 whole entry, looked up): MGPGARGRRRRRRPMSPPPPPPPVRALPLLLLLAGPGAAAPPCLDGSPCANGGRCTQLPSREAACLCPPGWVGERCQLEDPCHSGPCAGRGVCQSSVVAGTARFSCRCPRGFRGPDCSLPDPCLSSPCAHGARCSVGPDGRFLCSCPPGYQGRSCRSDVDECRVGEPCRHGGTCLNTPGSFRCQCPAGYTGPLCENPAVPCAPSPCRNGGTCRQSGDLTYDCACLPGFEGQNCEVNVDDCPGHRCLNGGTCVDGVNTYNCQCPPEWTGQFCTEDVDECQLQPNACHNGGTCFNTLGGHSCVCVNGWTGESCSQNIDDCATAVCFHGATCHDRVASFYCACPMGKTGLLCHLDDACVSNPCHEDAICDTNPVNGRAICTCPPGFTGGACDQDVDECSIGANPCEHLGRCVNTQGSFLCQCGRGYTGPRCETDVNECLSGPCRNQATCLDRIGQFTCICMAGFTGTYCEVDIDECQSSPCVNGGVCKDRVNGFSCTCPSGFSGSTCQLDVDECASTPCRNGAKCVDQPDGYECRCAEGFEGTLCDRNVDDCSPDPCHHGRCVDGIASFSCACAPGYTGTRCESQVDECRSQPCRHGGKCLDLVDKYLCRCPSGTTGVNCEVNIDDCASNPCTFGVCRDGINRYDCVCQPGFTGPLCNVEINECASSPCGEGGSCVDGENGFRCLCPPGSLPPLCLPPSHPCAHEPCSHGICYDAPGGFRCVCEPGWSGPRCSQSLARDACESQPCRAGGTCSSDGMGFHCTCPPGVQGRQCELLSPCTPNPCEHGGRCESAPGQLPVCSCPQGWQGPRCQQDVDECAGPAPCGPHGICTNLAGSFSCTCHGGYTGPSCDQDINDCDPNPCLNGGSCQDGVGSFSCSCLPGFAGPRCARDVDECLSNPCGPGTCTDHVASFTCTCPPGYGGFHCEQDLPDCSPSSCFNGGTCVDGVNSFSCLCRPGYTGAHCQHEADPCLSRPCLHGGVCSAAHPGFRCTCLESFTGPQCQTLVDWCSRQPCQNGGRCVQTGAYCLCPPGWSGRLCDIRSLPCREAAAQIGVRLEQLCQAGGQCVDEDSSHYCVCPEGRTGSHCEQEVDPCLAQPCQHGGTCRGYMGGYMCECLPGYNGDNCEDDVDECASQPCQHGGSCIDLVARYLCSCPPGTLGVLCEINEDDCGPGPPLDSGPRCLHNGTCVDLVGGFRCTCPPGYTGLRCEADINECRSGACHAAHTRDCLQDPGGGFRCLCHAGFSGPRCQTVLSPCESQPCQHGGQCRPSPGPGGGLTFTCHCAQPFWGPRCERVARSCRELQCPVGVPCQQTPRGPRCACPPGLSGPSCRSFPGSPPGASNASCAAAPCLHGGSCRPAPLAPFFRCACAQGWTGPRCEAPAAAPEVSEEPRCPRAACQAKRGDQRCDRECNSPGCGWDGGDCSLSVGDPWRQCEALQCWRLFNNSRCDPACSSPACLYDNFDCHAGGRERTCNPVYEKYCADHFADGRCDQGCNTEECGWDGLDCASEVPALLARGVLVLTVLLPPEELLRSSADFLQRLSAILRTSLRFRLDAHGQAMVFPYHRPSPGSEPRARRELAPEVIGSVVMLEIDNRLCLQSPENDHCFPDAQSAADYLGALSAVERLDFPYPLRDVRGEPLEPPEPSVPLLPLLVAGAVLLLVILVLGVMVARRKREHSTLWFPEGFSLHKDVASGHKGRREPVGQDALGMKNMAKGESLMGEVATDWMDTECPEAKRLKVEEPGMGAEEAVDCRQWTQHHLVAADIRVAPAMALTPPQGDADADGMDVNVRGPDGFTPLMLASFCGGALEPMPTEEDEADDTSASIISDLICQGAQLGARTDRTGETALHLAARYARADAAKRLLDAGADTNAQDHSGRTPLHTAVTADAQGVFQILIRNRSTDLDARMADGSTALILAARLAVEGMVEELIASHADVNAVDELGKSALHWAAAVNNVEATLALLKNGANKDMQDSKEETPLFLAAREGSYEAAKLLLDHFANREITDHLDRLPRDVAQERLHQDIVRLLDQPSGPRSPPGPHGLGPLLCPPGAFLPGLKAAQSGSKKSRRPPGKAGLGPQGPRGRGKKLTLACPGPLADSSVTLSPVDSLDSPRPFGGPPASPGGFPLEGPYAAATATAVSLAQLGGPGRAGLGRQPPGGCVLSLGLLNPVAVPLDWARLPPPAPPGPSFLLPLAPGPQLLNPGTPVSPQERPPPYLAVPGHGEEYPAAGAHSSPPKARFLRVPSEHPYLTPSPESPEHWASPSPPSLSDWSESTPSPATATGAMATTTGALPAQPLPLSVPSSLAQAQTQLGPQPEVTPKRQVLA

[10] = small-molecule microarray binders of probe aEGFR, primary screen, biochemical, biotinylated probe, 635/667 nm fluorescence (AID 1097); conditions: higher = more signal;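 further: probe is a biotinylated anti-EGFR antibody binding compounds printed on slides; score combines fluorescence near 667 nm and signal to noise of each spot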

Structure (SMILES)	composite z-score [1]	z-score [2]	z-score [3]	z-score [4]	composite z-score [5]	z-score [6]	composite z-score [7]	composite z-score [8]	composite z-score [9]	composite z-score [10]
O=C1C2C=CC(C(O)c3ccc([N+](=O)[O-])cc3)N(Nc3ccc([N+](=O)[O-])cc3)C2C(=O)N1c1ccccc1 (stereo not given)	1.46	0.664 (inactive)	1.53 (inactive)	3.26 (inactive)	3.28	-0.956 (inactive)	0.198	-0.238	1.04	0.387
O=C(NN=C1C[C@@H](O)[C@@H](O)[C@@H]2[C@@H]3C(=O)N(c4cccc(Oc5ccccc5)c4)C(=O)[C@@H]3CC[C@H]12)OCc1ccccc1	-0.425	0.686 (inactive)	-0.141 (inactive)	-0.669 (inactive)	0.415	1.24 (inactive)	-0.0812	0.53	0.305	-0.152
[N-]=[N+]=Nc1ccccc1C[C@@]1(C(N)=O)N=C(c2ccc(OCCCO)cc2)O[C@@H]1c1ccccc1	0.683	-0.501 (inactive)	-0.371 (inactive)	-0.481 (inactive)	2.06	0.0722 (inactive)	0.316	-0.754	0.156	-0.0455
C=CCOC(=O)[C@H]1[C@@H]2C(=O)O[C@@H](c3ccccc3)[C@@H](c3ccccc3)N2[C@@H](c2ccc(OCCOC(=O)[C@H]3C[C@H]4C(=O)N[C@@H](Cc5ccccc5)C(=O)N4[C@H]3c3ccc(O)cc3)cc2)[C@]12C(=O)Nc1ccccc12	1.55	1.44 (inactive)	1.14 (inactive)	4.4 (inactive)	2.4	1.37 (inactive)	-0.0174	1.6	1.06	0.0499
COc1ccc(O[C@H]2C=C[C@@H](c3ccccc3)O[C@@H]2COC(=O)CCC(C)=NO[C@@H](C)c2cc(-c3c(C)cc(C)cc3C)no2)cc1	-0.225	-0.843 (inactive)	1.09 (inactive)	-0.159 (inactive)	-0.687	-0.312 (inactive)	-0.219	-0.916	-2.17	-0.214
C=CC[C@@H]1C=C[C@H](ON=C2c3cc(OC)ccc3O[C@H](c3cccc(OC)c3)[C@H]2O)[C@@H](CO)O1	-0.524	-0.39 (inactive)	-0.851 (inactive)	-1.42 (inactive)	0.813	0.686 (inactive)	-0.233	-0.0543	0.0033	-0.133
CO[C@H]1O[C@H](CO)[C@@H](OC(=O)Nc2ccc(C#N)cc2)[C@H](OC(=O)c2cc3ccccc3[nH]2)[C@H]1OC(=O)c1cc2ccccc2[nH]1	1.3	-2.49 (inactive)	-1.17 (inactive)	0.507 (inactive)	1.77	3.01 (inactive)	0.0261	1.02	0.695	-0.0238
O=C1[C@H]2[C@H]3[C@H](O)[C@H](O)CC(=NO[C@@H]4O[C@H](CO)[C@@H](O)[C@H](O)[C@H]4O)[C@@H]3CC[C@H]2C(=O)N1c1ccc(F)cc1F	-0.841	-1.24 (inactive)	-0.114 (inactive)	-1.29 (inactive)	0.245	0.645 (inactive)	-0.119	0.575	0.79	-0.113
COc1ccc(O[C@H]2C=C[C@@H](c3ccccc3)O[C@@H]2COC(=O)CCC(C)=NO[C@H](C)c2cn([C@@H]3COC[C@H]3O)nn2)cc1	1.53	-0.88 (inactive)	-0.757 (inactive)	-0.56 (inactive)	0.146	0.508 (inactive)	-0.181	0.525	0.942	-0.148
COC(=O)[C@@]1(Cc2ccc(F)cc2)[C@@H]2C(=CC(=O)[C@H]2CC(=O)C(=O)N(C)C)CN1C(=O)c1ccccc1	1.14	1 (inactive)	1.84 (inactive)	8.71 (active)	3.5	-0.399 (inactive)	0.393	0.171	1.02	0.396
CCCCc1nc2c(c3c1C[C@H](C)OC3)CN(CCC(C)C)CC2	1.49	-0.147 (inactive)	-1.52 (inactive)	-1.07 (inactive)	2	0.567 (inactive)	-0.114	0.582	1.11	-0.0627
CN1C(=O)C2C=CC(C(O)C(c3ccccc3)c3ccccc3)N(NC(=O)OC(C)(C)C)C2C1=O (stereo not given)	1.42	-1.79 (inactive)	-4.38 (inactive)	-0.512 (inactive)	3.35	-0.805 (inactive)	0.59	-0.168	1.09	0.311
CC(C)=CCCC(C)=CCON=C1[C@H]2CCn3c(=O)n(Cc4cc5c(cc4Cl)OCO5)c(=O)n3[C@H]2[C@H](O)[C@@H]2O[C@H]12	-0.477	0.175 (inactive)	-0.105 (inactive)	0.545 (inactive)	-0.658	-0.996 (inactive)	0.0392	0.482	0.554	0.112
CC(C)OC(=O)C=C1C[C@@H](c2ccc(C#N)cc2)O[C@@H](c2ccc(C#N)cc2)O1	1.55	0.149 (inactive)	-2.93 (inactive)	1.01 (inactive)	3.36	0.554 (inactive)	0.314	0.747	1.06	0.11
Cc1cc(C)c(-c2cc([C@H](C)ON=C3[C@H]4CCn5c(=O)n(-c6ccccc6)c(=O)n5[C@H]4[C@H](O)[C@@H]4O[C@H]34)on2)c(C)c1	0.432	0.566 (inactive)	-1.84 (inactive)	0.0884 (inactive)	1.83	0.771 (inactive)	-0.133	0.627	0.766	-0.0978
CC(CCN1CCc2nc(-c3ccccc3)c(-c3ccccc3)cc2C1)=NO[C@H](C)c1cn([C@@H]2COC[C@H]2O)nn1	1.49	-0.0653 (inactive)	-1.35 (inactive)	-4.33 (inactive)	2.03	0.364 (inactive)	0.0218	0.224	0.299	-0.137
CCOC(=O)C[C@H]1[C@H](OC(=O)c2ccc(C(=O)c3ccccc3)cc2)[C@@H](NC(=O)c2ccc(-c3ccccc3)cc2)c2cc(OCCCO)ccc2N1C(=O)c1ccc2ccccc2n1	1.44	-1.05 (inactive)	0.0048 (inactive)	0.276 (inactive)	2.29	1.44 (inactive)	-0.19	0.609	1	-0.109
CC(C)=C1C(=O)C(c2ccccc2)=C2CN3C(=O)N(CCc4ccccc4)C(=O)[C@]3(Cc3ccc(F)cc3)[C@H]21	1.11	-0.129 (inactive)	-0.0353 (inactive)	0.135 (inactive)	2.04	-1.7 (inactive)	0.253	-1.25	-1.3	0.119

Structure (SMILES)	composite z-score [1]	z-score [2]	z-score [3]	z-score [4]	composite z-score [5]	z-score [6]	composite z-score [7]	composite z-score [8]	composite z-score [9]	composite z-score [10]
Cc1cc2c(nc1C)CCCN2CC(O)CN1CCN(C)CC1 (stereo not given)	1.25	-0.525 (inactive)	0.277 (inactive)	-0.856 (inactive)	0.9	-0.384 (inactive)	-0.294	0.578	0.915	-0.169
CCN1C(=O)[C@H]2[C@H]3[C@H](O)[C@H](O)CC(=NOCC=C(C)CCC=C(C)C)[C@H]3CC[C@H]2C1=O	1.56	-0.541 (inactive)	0.0853 (inactive)	-1.11 (inactive)	1.52	0.707 (inactive)	-0.0355	1.32	1.13	0.186
CC(C)c1ccc(NN2C(C(O)c3ccc4c(c3)OCO4)C=CC3C(=O)N(c4ccccc4)C(=O)C32)cc1 (stereo not given)	1.21	-0.0261 (inactive)	0.0855 (inactive)	0.599 (inactive)	3.5	0.0026 (inactive)	0.304	1.01	1.1	-0.0845
CCN1C(=O)[C@H]2[C@H]3[C@H](O)[C@H](O)CC(=NOCc4ccccc4)[C@@H]3CC[C@H]2C1=O	0.54	-2.27 (inactive)	-0.784 (inactive)	-0.433 (inactive)	0.558	-0.558 (inactive)	-0.0917	0.339	0.761	-0.0568
COC(=O)C1=C(C)N(Cc2ccccc2)[C@]23O[C@](C(=O)OC)(C(=O)N2[C@@H]1c1ccccc1)[C@H]1CCOC(=O)[C@H]13	0.33	0.828 (inactive)	0.494 (inactive)	1.71 (inactive)	0.257	0.308 (inactive)	-0.0638	0.648	1.07	-0.0152
COc1ccc([Si](C)(C)[C@@H]2[C@@H](CCO)O[C@]3(C(=O)N(Cc4ccc(NC(C)=O)cc4)c4ccccc43)[C@H]2C)cc1	1.55	2.99 (inactive)	0.282 (inactive)	34.6 (active)	2.7	1.44 (inactive)	0.0325	1.48	0.949	0.492
CC(CCN1CCCCc2nc(C)c(C)cc21)=NOC(C)CN1CCCCc2nc(C)c(C)cc21 (stereo not given)	1.52	-1.32 (inactive)	-1.49 (inactive)	0.187 (inactive)	2.37	-0.0919 (inactive)	-0.0101	1.04	1.07	0.272
NC(=O)NCC#Cc1ccc2c(c1)[C@]1(C(=O)N2)[C@H](c2ccc(O)cc2)N2[C@H](c3ccccc3)[C@H](c3ccccc3)OC(=O)[C@H]2[C@@H]1C(=O)N1CCCCCCC1	1.53	1 (inactive)	-0.447 (inactive)	1.24 (inactive)	1.55	0.951 (inactive)	1.24	1.55	1.01	0.511
COC(=O)CC=C[C@@H](C)[C@@H](C=NO[C@H](C)c1cn([C@@H]2COC[C@H]2O)nn1)OC	1.35	0.212 (inactive)	0.189 (inactive)	-0.266 (inactive)	0.965	0.135 (inactive)	-0.156	0.359	0.484	0.0009
COC(=O)[C@]1(CO)N=C(c2ccc(OCCCO)cc2)O[C@@H]1c1ccccc1N=[N+]=[N-]	1.53	-0.726 (inactive)	-0.683 (inactive)	-1.12 (inactive)	3.19	0.269 (inactive)	-0.0639	1.82	0.298	-0.162
N#Cc1ccc(NN2C(C(O)c3cc(C(F)(F)F)cc(C(F)(F)F)c3)C=CC3C(=O)N(c4ccccc4)C(=O)C32)cc1 (stereo not given)	1.34	0.628 (inactive)	0.817 (inactive)	4.19 (inactive)	3.45	-1.55 (inactive)	0.135	0.0695	1.05	0.0731
CC(CCC(=O)OC[C@H]1O[C@H](C#Cc2ccccc2)C=C[C@@H]1Oc1ccc(C)cc1)=NO[C@@H](C)c1cn([C@H](CO)Cc2ccccc2)nn1	0.668	0.846 (inactive)	0.21 (inactive)	12.2 (active)	0.373	-0.434 (inactive)	-0.145	0.237	0.281	-0.0461
O=C1[C@H]2[C@H]3[C@H](O)[C@H](O)CC(=NOCc4ccccc4)[C@H]3CC[C@H]2C(=O)N1c1cccc(Oc2ccccc2)c1	1.48	-0.0026 (inactive)	0.019 (inactive)	-1.12 (inactive)	2.41	0.211 (inactive)	-0.0654	0.729	0.824	0.0801
COC(=O)[C@@]1(Cc2ccc(F)cc2)[C@H]2c3cc(C(=O)N(C)C)n(Cc4ccc(OC)c(OC)c4)c3C[C@H]2CN1C(=O)c1ccccc1	-1.32	0.0573 (inactive)	-0.636 (inactive)	-0.249 (inactive)	1.54	-0.31 (inactive)	0.498	-0.344	-0.309	0.365
O=C1NC(=O)C2C1C=CC(C(O)Cc1ccccc1)N2Nc1ccccn1 (stereo not given)	0.185	-0.47 (inactive)	1.21 (inactive)	-1.22 (inactive)	2.31	0.297 (inactive)	0.101	0.0356	0.504	0.0026
O=C(NN=C1C[C@@H](O)[C@@H](O)[C@@H]2[C@@H]3C(=O)N(c4ccc(F)cc4F)C(=O)[C@@H]3CC[C@@H]12)OCc1ccccc1	-0.127	0.615 (inactive)	0.664 (inactive)	-0.442 (inactive)	1.03	0.203 (inactive)	-0.11	-0.0944	0.57	-0.0616
COC(=O)[C@@H]1CCCN1C(=O)[C@@H](C)CO	0.177	-1.12 (inactive)	-0.988 (inactive)	0.258 (inactive)	0.93	-0.197 (inactive)	-0.152	0.415	0.753	0.0055
